About 4,600 (1.4%) of roughly 330,000 compounds were called active.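 The calls were made as follows: active = inhibition of 40% or more at the single tested concentration; inactive = the rest.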 The full list was thinned out, with actives kept by preference.

Experimental findings from PubChem BioAssay AID463195 (Sanford-Burnham Center for Chemical Genomics, 2010) are described below.

The nature of this experiment: wild-type TIM10 yeast growth inhibition – luminescence, uHTS, counter-screen for tim10-1 yeast inhibitor project, primary screen (AID 463195).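 Also: wild-type TIM10 isogenic control strain grown at permissive 25 °C; 0% = DMSO yeast wells and 100% = minimal medium wells without yeast.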 The conditions noted are these: S. cerevisiae TIM10 strain growth, BacTiter-Glo luminescence, 24 h; at 10 µM; active compounds read high. Background: A counterscreen serves to expose hits that act by an unwanted route or on another target.
A word on the inhibition: it is the relative decrease from the control value, in per cent. On to `COC(=O)[C@]1(C)N[C@H](CN(C)C(=O)c2ccc(C(C)(C)C)cc2)[C@@H]2C(=O)N(C)C(=O)[C@@H]21`, for which the inhibition was 3.29% (inactive).
In the case of `CN(C)CCCN(C(=O)c1ccc(S(=O)(=O)N2CCCCCC2)cc1)c1nc2cc3c(cc2s1)OCCO3`, the inhibition was 11.4% (inactive).
Then `N#C/C(=C\c1ccc(O)c(O)c1)C(=O)NCc1ccccc1`, with -1.33% (inactive); and `CC(=O)c1c(Nc2ccccc2)sc(C(=O)c2ccccc2)c1C`, with -7.77% (inactive).
Regarding `Cn1c(CNC(=O)c2ccco2)nnc1SCC(=O)N1CCN(c2ccccc2)CC1`, the inhibition was 2.03% (inactive).
Regarding `Cc1ccc(NC(=S)N/N=C2/CCCc3c(C)cc(C)cc32)cc1`, the inhibition is -3.6% (inactive).
With `COC(=O)CN(c1cccc(C(C)=O)c1)S(C)(=O)=O`, the inhibition was 12.6% (inactive).
For `CC1CC(C)CN(CCC(=O)Nc2ccc3c(c2)CCC3)C1` (configuration not stated), the inhibition is -5.01% (inactive).
As to `O=C(Nc1ccc2c(c1)CCC2)c1ccc(Br)s1`, the inhibition was 61.4% (active).
For `NC(=O)C[n+]1cccc(C(N)=O)c1`, the inhibition is 13.2% (inactive).
Regarding `COc1ccc(/C(N)=N/OC(=O)CCCc2ccccc2)cc1`, the inhibition was 48.1% (active).
To `NS(=O)(=O)c1ccc(CCNC(=S)Nc2ccc(S(N)(=O)=O)cc2)cc1` belongs 1.03% (inactive); to `CC(=O)Nc1ccc(S(=O)(=O)Nc2ccc(N3CCCCC3)cc2)cc1`, -2.15% (inactive).
With `CCOC(=O)c1ccc(N2C(=O)CC(N3CCN(C(=O)c4ccccc4)CC3)C2=O)cc1` (configuration not stated), the inhibition was 1.01% (inactive).
With `Cc1ccc(-c2cn3cc(C)ccc3n2)cc1`, the inhibition is 65% (active).
On to `O=S(=O)(c1ccccc1)N1CCc2ccccc21`, for which the inhibition is 2.66% (inactive).
Turning to `COc1ccc(CNC(=O)CCn2cccc2)cc1`, the inhibition was -5.68% (inactive).
To `CCOc1ccc2nc(N(CCCN(C)C)C(=O)c3ccc(C(=O)c4ccccc4)cc3)sc2c1` belongs 11.2% (inactive); to `N/C(=N\OC(=O)Cc1ccccc1[N+](=O)[O-])c1ccc(Br)cc1`, 57.9% (active).
For `COCCCN1C(=O)c2ccc(C(=O)OCC(=O)NCc3ccccc3OC)cc2C1=O`, the inhibition was 2.82% (inactive).
Consider `COc1ccc2ccn(C)c2c1`, for which the inhibition was -5.57% (inactive).
Turning to `O=C(Nc1ccc(Br)cn1)c1ccc([N+](=O)[O-])cc1Cl`, the inhibition is 14.3% (inactive).
Then `CN(C)CCCN(C(=O)c1ccc(S(=O)(=O)N2CCCCCC2)cc1)c1nc2ccc(Br)cc2s1`, with 34.5% (inactive).
Regarding `O=C(NCCc1ccc(F)cc1)c1ccc(S(=O)(=O)N2CCCCC2)cc1`, the inhibition is 41.7% (active).
Regarding `Cc1ccc(S(=O)(=O)N2CCOCC2)cc1C(=O)NC(=S)N(Cc1ccccc1)C(C)C`, the inhibition is 15.5% (inactive).
Then `Cc1csc(NC(=S)Nc2cccc(Cl)c2)n1`, with 45.7% (active); and `COc1ccc(Oc2coc3cc(OC(=O)c4cncc(Br)c4)ccc3c2=O)cc1`, with 22.3% (inactive).
Turning to `CCC(C)NC(=O)c1nn(C)c(=O)c2ccccc12` (configuration not stated), the inhibition was 1.61% (inactive).
In the case of `Cc1[nH]c2ccccc2c1C(=O)CSCC(=O)O`, the inhibition is 13.1% (inactive).
`O=C(Nc1ccncc1)Nc1ccc(F)cc1`: the inhibition is -4.69% (inactive).
Regarding `COc1ccc(S(=O)(=O)NCCc2cc3ccc(C)c(C)c3[nH]c2=O)cc1`, the inhibition was 5.58% (inactive).
For the compound `CC1CCCCC1NC(=O)/C(C#N)=C/C=C/c1ccccc1[N+](=O)[O-]` (configuration not stated), the inhibition is 47.3% (active).
On to `CN(CC(=O)Nc1ccccc1C(F)(F)F)C(=O)Cc1ccccc1F`, for which the inhibition is 12.1% (inactive).
Take `COc1cc(NS(=O)(=O)c2ccc3ccccc3c2)c2ncccc2c1`: the inhibition was 9.71% (inactive).
As to `CC1CC(C)(C)NC(=S)N1CCC(=O)N1CCN(Cc2ccccc2)CC1` (configuration not stated), the inhibition is -2.23% (inactive).
Then `Cc1cc(C)c2nc(-c3cccnc3)cc(C(=O)Nc3ccc(S(=O)(=O)Nc4onc(C)c4C)cc3)c2c1`, with -10% (inactive); and `O=C(COC(=O)c1ccccc1Br)Nc1nnc(-c2ccccc2)o1`, with -0.697% (inactive).
With `CC1(c2ccccc2)CC(C)(C)N(C(=O)c2cc([N+](=O)[O-])cc([N+](=O)[O-])c2)c2ccccc21` (configuration not stated), the inhibition is -3.92% (inactive).
On to `O=C(c1ccc(-n2cnnn2)cc1)N1CCN(C(c2ccccc2)c2ccccc2)CC1`, for which the inhibition is 2.74% (inactive).
Then `Cn1cc(CCC(=O)NC2CC2)c2ccccc21`, with 4.31% (inactive); and `CCc1nc2sc(C(=O)O)c(N)c2c2c1CCCC2`, with -94.9% (inactive); and `COc1ccccc1-c1nnc(-c2ccc(F)cc2)o1`, with 14.8% (inactive).
Take `CCOC(=O)C1=C(C)NC(=O)N(C(C)=O)C1c1ccc(Cl)cc1` (configuration not stated): the inhibition is 29.2% (inactive).
For the compound `COc1ccc2c(c1)c(C(=O)N/N=C/c1cccs1)c(C)n2C`, the inhibition is 24% (inactive).
For the compound `CCCCC1S/C(=N/N=C/c2cccs2)NC1=O` (configuration not stated), the inhibition was 5.03% (inactive).
Then `O=C(NCc1ccc2c(c1)OCO2)c1c(O)nc2sccn2c1=O`, with 45% (active); and `CC(C)CNC(=S)Nc1ccc(F)cc1`, with 8.49% (inactive); and `CCOC(=O)NC(=O)/C(C#N)=C\c1ccccc1`, with 15.6% (inactive).
With `O=C(NC1(C(F)(F)F)NC(=O)N(C2CCCCC2)C1=O)c1ccco1` (configuration not stated), the inhibition was -5.03% (inactive).
Consider `CCOC(=O)C(=Cc1ccccc1OC)C(=O)OCC`, for which the inhibition was 49% (active).
Consider `CC1=NNC(=O)C1Cc1c(Cl)cccc1Cl` (configuration not stated), for which the inhibition was 13.4% (inactive).
`CS(=O)(=O)N(CC(=O)Nc1ccc(Cl)c(Cl)c1)C1CCCCC1`: the inhibition was 27.6% (inactive).
Then `CSCCC(NS(=O)(=O)/C=C/c1ccccc1)C(=O)N1CCC(C)CC1` (configuration not stated), with 43.1% (active).
Take `Cc1nnc(SC(C(=O)Nc2cc(Cl)cc(Cl)c2)c2ccccc2)[nH]c1=O` (configuration not stated): the inhibition was 14.3% (inactive).
On to `CC(=O)c1ccc(N2Cc3ccccc3C2)cc1`, for which the inhibition was 8.18% (inactive).
For the compound `O=C(CNC(=O)c1cccnc1)N/N=C/c1cc(Br)c(O)c(Br)c1`, the inhibition was -19.5% (inactive).
Regarding `CN(C)CCN(C(=O)CN1C(=O)c2ccccc2C1=O)c1nc2cc3c(cc2s1)OCCO3`, the inhibition is -5.86% (inactive).
